Assay results reported in PubChem BioAssay AID1159580 (chemical genetic matrix, 2015).
In all, about 5,500 compounds went through this assay and about 2,000 (36%) were called active. Another 18% or so got no clear call; they are omitted. The list shows a part of the results. Values without a mark were called inactive. No stated cut-off is given here; in the data, active means normalized growth mostly below about 0.91 (no sharp cut-off); inconclusive means no clear call, values can overlap the other calls; inactive means mostly above about 0.92.

Assay: chemical genetic growth profiling, strain panel (AID 1159580);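 further: tested at 20 µM; growth read once vehicle control cultures reached saturation at 30 °C; 1 = growth at the plate median or of vehicle wells; lower values mean less growth of the strain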
Conditions: growth OD

## O=C(O[C@@H]1Cc2c(O)cc(O)cc2O[C@@H]1c1ccc(O)c(O)c1)c1cc(O)c(O)c(O)c1
S. cerevisiae deletion strains, locus YJR043C, strain POL32, hits give low values
  normalized growth: 0.792 (active)
S. cerevisiae deletion strains, locus YJR066W, strain TOR1, hits give low values
  normalized growth: 0.93
S. cerevisiae deletion strains, locus YKL009W, strain mrt4, hits give low values
  normalized growth: 1.02
S. cerevisiae deletion strains, locus YKL068W, hits give low values
  normalized growth: 1.01
S. cerevisiae deletion strains, locus YKL085W, strain MDH1 (second series), hits give low values
  normalized growth: 0.997
S. cerevisiae deletion strains, locus YKL085W, strain MDH1, hits give low values
  normalized growth: 0.997
S. cerevisiae deletion strains, locus YKL160W, strain elf1, hits give low values
  normalized growth: 0.97
S. cerevisiae deletion strains, locus YKR001C, strain vps1, hits give low values
  normalized growth: 1.04
S. cerevisiae deletion strains, locus YKR026C, strain gcn3, hits give low values
  normalized growth: 1.03
S. cerevisiae deletion strains, locus YKR091W, strain srl3, hits give low values
  normalized growth: 1.02
S. cerevisiae deletion strains, locus YLL001W, strain dnm1, hits give low values
  normalized growth: 0.982
S. cerevisiae deletion strains, locus YLL026W, hits give low values
  normalized growth: 1.03
S. cerevisiae deletion strains, locus YLL041C, strain sdh2, hits give low values
  normalized growth: 1.02
S. cerevisiae deletion strains, locus YLR027C, strain aat2, hits give low values
  normalized growth: 0.993
S. cerevisiae deletion strains, locus YLR039C, strain RIC1, hits give low values
  normalized growth: 0.715
S. cerevisiae deletion strains, locus YLR058C, strain SHM2, hits give low values
  normalized growth: 0.883 (active)
S. cerevisiae deletion strains, locus YLR102C, strain apc9, hits give low values
  normalized growth: 1.01
S. cerevisiae deletion strains, locus YLR113W, strain HOG1, hits give low values
  normalized growth: 1.01
S. cerevisiae deletion strains, locus YLR221C, strain rsa3, hits give low values
  normalized growth: 1.01
S. cerevisiae deletion strains, locus YLR258W, strain gsy2, hits give low values
  normalized growth: 0.952
S. cerevisiae deletion strains, locus YLR262C, strain YPT6 (second series), hits give low values
  normalized growth: 0.909
S. cerevisiae deletion strains, locus YLR268W, strain sec22, hits give low values
  normalized growth: 0.94
S. cerevisiae deletion strains, locus YLR320W, strain mms22, hits give low values
  normalized growth: 1.02
S. cerevisiae deletion strains, locus YLR342W, strain FKS1 (second series), hits give low values
  normalized growth: 0.628 (active)
S. cerevisiae deletion strains, locus YLR342W, strain FKS1, hits give low values
  normalized growth: 0.831 (active)
S. cerevisiae deletion strains, locus YLR357W, strain rsc2, hits give low values
  normalized growth: 0.865
S. cerevisiae deletion strains, locus YLR370C, strain arc18, hits give low values
  normalized growth: 0.935
S. cerevisiae deletion strains, locus YLR371W, strain rom2, hits give low values
  normalized growth: 0.916
S. cerevisiae deletion strains, locus YLR384C, strain iki3, hits give low values
  normalized growth: 1.03
S. cerevisiae deletion strains, locus YLR418C, strain cdc73, hits give low values
  normalized growth: 0.963
S. cerevisiae deletion strains, locus YML016C, strain PPZ1, hits give low values
  normalized growth: 0.841 (active)
S. cerevisiae deletion strains, locus YML032C, strain rad52, hits give low values
  normalized growth: 1.02
S. cerevisiae deletion strains, locus YML120C, strain ndi1, hits give low values
  normalized growth: 1
S. cerevisiae deletion strains, locus YML124C, strain tub3, hits give low values
  normalized growth: 1.03
S. cerevisiae deletion strains, locus YMR058W, strain fet3, hits give low values
  normalized growth: 0.564 (active)
S. cerevisiae deletion strains, locus YMR078C, strain ctf18, hits give low values
  normalized growth: 1.02
S. cerevisiae deletion strains, locus YMR125W, strain sto1, hits give low values
  normalized growth: 1.12 [resistant] (active)
S. cerevisiae deletion strains, locus YMR129W, hits give low values
  normalized growth: 1.03
S. cerevisiae deletion strains, locus YMR205C, strain PFK2, hits give low values
  normalized growth: 1.03
S. cerevisiae deletion strains, locus YMR223W, strain ubp8, hits give low values
  normalized growth: 0.985
S. cerevisiae deletion strains, locus YMR231W, strain pep5, hits give low values
  normalized growth: 0.972
S. cerevisiae deletion strains, locus YMR263W, strain SAP30, hits give low values
  normalized growth: 0.997
S. cerevisiae deletion strains, locus YMR307W, strain GAS1, hits give low values
  normalized growth: 0.606
S. cerevisiae deletion strains, locus YNL067W, strain RPL9B, hits give low values
  normalized growth: 0.961
S. cerevisiae deletion strains, locus YNL071W, strain lat1, hits give low values
  normalized growth: 1.02
S. cerevisiae deletion strains, locus YNL183C, strain NPR1, hits give low values
  normalized growth: 0.938
S. cerevisiae deletion strains, locus YNL209W, strain ssb2, hits give low values
  normalized growth: 0.597 (active)
S. cerevisiae deletion strains, locus YNL233W, strain BNI4, hits give low values
  normalized growth: 0.932
S. cerevisiae deletion strains, locus YNL248C, strain rpa49, hits give low values
  normalized growth: 0.973
S. cerevisiae deletion strains, locus YNL250W, strain rad50, hits give low values
  normalized growth: 1.04
S. cerevisiae deletion strains, locus YNL271C, strain bni1, hits give low values
  normalized growth: 1.02
S. cerevisiae deletion strains, locus YNL298W, strain CLA4, hits give low values
  normalized growth: 1.01
S. cerevisiae deletion strains, locus YNL307C, strain MCK1, hits give low values
  normalized growth: 1.01
S. cerevisiae deletion strains, locus YNL322C, strain KRE1 (second series), hits give low values
  normalized growth: 1.06
S. cerevisiae deletion strains, locus YNR049C, strain mso1, hits give low values
  normalized growth: 1.04
S. cerevisiae deletion strains, locus YNR052C, strain pop2, hits give low values
  normalized growth: 0.989
S. cerevisiae deletion strains, locus YOL006C, strain TOP1, hits give low values
  normalized growth: 0.507 (active)
S. cerevisiae deletion strains, locus YOL012C, strain htz1
  normalized growth: 0.447
S. cerevisiae deletion strains, locus YOL147C, strain pex11, hits give low values
  normalized growth: 1.02
S. cerevisiae deletion strains, locus YOR001W, strain rrp6, hits give low values
  normalized growth: 1.01
S. cerevisiae deletion strains, locus YOR061W, strain CKA2, hits give low values
  normalized growth: 0.925
S. cerevisiae deletion strains, locus YOR069W, strain VPS5, hits give low values
  normalized growth: 0.97
S. cerevisiae deletion strains, locus YOR070C, strain gyp1, hits give low values
  normalized growth: 0.97
S. cerevisiae deletion strains, locus YOR080W, strain dia2, hits give low values
  normalized growth: 0.983
S. cerevisiae deletion strains, locus YOR083W, strain WHI5, hits give low values
  normalized growth: 0.961
S. cerevisiae deletion strains, locus YOR106W, strain vam3, hits give low values
  normalized growth: 0.622 (active)
S. cerevisiae deletion strains, locus YOR136W, strain idh2, hits give low values
  normalized growth: 1.01
S. cerevisiae deletion strains, locus YOR144C, strain elg1, hits give low values
  normalized growth: 1.02
S. cerevisiae deletion strains, locus YOR184W, strain ser1, hits give low values
  normalized growth: 0.969
S. cerevisiae deletion strains, locus YOR231W, strain MKK1, hits give low values
  normalized growth: 0.992
S. cerevisiae deletion strains, locus YOR265W, strain rbl2, hits give low values
  normalized growth: 0.988
S. cerevisiae deletion strains, locus YOR270C, strain vph1, hits give low values
  normalized growth: 0.923
S. cerevisiae deletion strains, locus YOR290C, strain snf2, hits give low values
  normalized growth: 0.97
S. cerevisiae deletion strains, locus YOR316C, strain cot1, hits give low values
  normalized growth: 1.03
S. cerevisiae deletion strains, locus YPL051W, strain arl3, hits give low values
  normalized growth: 0.776 (active)
S. cerevisiae deletion strains, locus YPL055C, strain LGE1, hits give low values
  normalized growth: 0.761
S. cerevisiae deletion strains, locus YPL078C, strain atp4, hits give low values
  normalized growth: 0.986
S. cerevisiae deletion strains, locus YPL106C, strain sse1, hits give low values
  normalized growth: 0.896
S. cerevisiae deletion strains, locus YPL240C, strain hsp82, hits give low values
  normalized growth: 1.01
S. cerevisiae deletion strains, locus YPL241C, strain CIN2, hits give low values
  normalized growth: 0.973
S. cerevisiae deletion strains, locus YPL256C, strain CLN2, hits give low values
  normalized growth: 1.01
S. cerevisiae deletion strains, locus YPR119W, strain clb2, hits give low values
  normalized growth: 1.04
S. cerevisiae deletion strains, locus YPR141C, strain kar3, hits give low values
  normalized growth: 1
S. cerevisiae deletion strains, locus YPR163C, strain tif3, hits give low values
  normalized growth: 1.03
S. cerevisiae deletion strains, locus YPR167C, strain met16, hits give low values
  normalized growth: 1.03
S. cerevisiae deletion strains, strain wtn01, hits give low values
  normalized growth: 0.963
S. cerevisiae strains, strain wild type, hits give low values
  normalized growth: 0.702 (active)
